Measurements reported in PubChem BioAssay (NCATS).
Records with an inconclusive call do not appear. Activity calls are given as the source filed them. Unless noted, calls follow the shape of the dose curve; as a rule, active = well fitted curve in the direction sought with a large enough effect; inconclusive = small, poorly fitted or top-dose-only effect, or another doubt; inactive = no such curve, though single readings can be large; an effect the other way counts as inactive or inconclusive.

Legend:
[1] = target: Luciferin 4-monooxygenase (Photinus pyralis) (UniProt P08659); test: Biochemical firefly luciferase enzyme assay for NPC (AID 624030);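 also: purified P. pyralis luciferase at 10 nM with luciferin and ATP substrate; 0% = DMSO and -100% = full luciferase inhibition by PTC124 control; nearly all actives have a fitted effect of over 70% in size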
Method in brief: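 Counter-screen for direct inhibition of the luciferase enzyme by approved-drug library compounds, run at 10 nM enzyme in 50 mM Tris acetate (final). Luminescence was read within 5 min of enzyme-buffer addition and normalized to PTC124 versus DMSO (0%).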

[2] = S16 Schwann cell viability assay (CellTiter-Glo assay) (AID 624031);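 also: cellular ATP luminescence as a viability measure; plate controls were DMSO-treated cells for no effect and cell-free wells for full effect; nearly all actives have a fitted effect of over 70% in size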
Method in brief: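 Native S16 Schwann cells (rat), serum-containing medium, overnight attachment then 24 h drug exposure at 37 °C/5% CO2. CellTiter-Glo ATP signal; normalized to cell-free and vehicle wells.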

[3] = S16 Schwann cell PMP22 intronic element firefly luciferase assay (AID 624032);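 also: plate controls were DMSO for no effect and PTC124 positive control mean for full effect; nearly all actives have a fitted effect of over 30% in size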
Method in brief: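 Rat S16 Schwann cells stably carrying a PMP22 intronic element-driven Fluc reporter were seeded overnight, then exposed to compounds for 24 h at 37 °C. Luminescence was normalized to PTC124 (positive control) and DMSO (0% activity).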

[4] = S16 Schwann cell PMP22 intronic element beta-lactamase assay (AID 624044; calls by dose curve;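 also: 0% = DMSO and -100% = potassium clavulanate positive control; nearly all actives have a fitted effect of over 15% in size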)
Method in brief: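 Beta-lactamase reporter under a PMP22 intronic regulatory element in stable S16 rat Schwann cells; 24 h compound exposure. 460 nm blue signal normalized between DMSO (0%) and potassium clavulanate, with 535 nm FRET tracking viability; curves classed by r2 and response.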

[5] = tested on: CP260; test: qHTS profiling for inhibitors of Plasmodium falciparum proliferation (AID 504749);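 also: 0% = DMSO vehicle and full inhibition = artemisinin control; nearly all actives have a fitted effect of over 60% in size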; conditions: P. falciparum in erythrocytes, SYBR Green DNA, 72 h; series mostly up to 28.7 µM
Method in brief: (§1)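 Fluorescence of SYBR Green-bound parasite DNA, read at 485/535 nm, served as the growth measure. Infected erythrocytes were cultured with compound 72 h; artemisinin (0.29 uM) and DMSO wells defined the normalization range.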

[6] = tested on: ICS; test: as above; conditions: P. falciparum in erythrocytes, SYBR Green DNA, 72 h; series mostly up to 28.7 µM
Method in brief: as §1

[7] = tested on: JCK; test: as above; conditions: P. falciparum in erythrocytes, SYBR Green DNA, 72 h; series mostly up to 28.7 µM
Method in brief: as §1

[8] = Cell Viability - LYMP2-001 (AID 921);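 also: 0% = DMSO only and full inhibition = tetraoctylammonium bromide control wells; nearly all actives have a fitted effect of over 70% in size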
Method in brief: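 Cellular ATP loss read by luciferase luminescence after 24 h compound exposure at 37 C in complete medium. LYMP2-001 lymphoblastoid cells, 2500/well; qHTS concentration-response data fitted with Hill equation for AC50.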

[9] = qHTS assay to identify small molecules that stimulate interleukin-8 (IL-8) secretion (AID 651758; active = well fitted activation curve with a large enough effect in the signal ratio; the % refers to the signal ratio; also: 0% is about no effect)
Method in brief: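 Quantitative HTS in THP-1 monocytic cells at 2000 cells per well, with 16 hrs compound incubation at 37 C. IL-8 in the medium was then quantified by HTRF immunoassay, read after 1-3 hrs at room temperature.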

[10] = Cellular Toxicity (caspase-3) BJ (AID 658);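 also: 0% = DMSO basal and 100% = 10 µM staurosporine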
Method in brief: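 Plated BJ cells (1000/well) rested 5 hr, received compound for 16 hr at 37 °C, then Caspase-Glo 3/7 reagent for 1 hr at room temperature before luminescence reading.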

[11] = Cell Viability - LYMP2-026 (AID 989); also: % is scaled to controls: 0 for no effect and ±100 for the full control effect; nearly all actives have a fitted effect of over 50% in size
Method in brief: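 Acute toxicity screen in complete culture medium, with 24 hr compound exposure at 37 C. Viability read as cellular ATP via luciferase reaction, with tetraoctylammonium bromide (6.4pM to 92 uM) as positive control.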

[12] = target: Glucocorticoid receptor (Homo sapiens) (UniProt P04150); test: qHTS assay for small molecule agonists of glucocorticoid receptor signaling (AID 588532; active = well fitted curve in the direction sought with a large enough effect in the signal ratio, with a control signal flat; the % refers to the signal ratio;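 also: 100% = dexamethasone at 0.1 µM and 0% = DMSO only wells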); conditions: HeLa MMTV-bla, beta-lactamase ratio, agonist, 18 h; hits give high values; percent of dexamethasone control, DMSO zero
Method in brief: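 Titration series, up to 92 uM, applied to GRE-bla HeLa cells for 18 h at 37 C. Detection by CCF4 FRET substrate after 2 h at RT.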

[13] = target: Bile acid receptor (Homo sapiens) (UniProt Q96RI1); test: qHTS assay for small molecule antagonists of farnesoid X receptor signaling (AID 588526; calls by dose curve; also: % is scaled to controls: 0 for no effect and ±100 for the full control effect)
Method in brief: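 Concentration-response titrations were fitted to the Hill equation for half-maximal inhibition and maximal response, with data normalised to 50 uM chenodeoxycholic acid and DMSO control wells. Cells: FXR-UAS-bla HEK293T, dialyzed FBS.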

[14] = target: Retinoic acid receptor RXR-alpha (Homo sapiens) (UniProt P19793); test: qHTS assay for small molecule agonists of retinoid X receptor alpha signaling (AID 588544; calls by dose curve;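 also: 0% = DMSO basal wells and 100% = reference agonist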)
[15] = qHTS assay for cell viability of HEK293 cells (AID 743288); conditions: ATP luminescence (CellTiter-Glo), 18 h; max response: hits give low values; also: % is scaled to controls: 0 for no effect and ±100 for the full control effect; nearly all actives have a fitted effect of over 50% in size
Method in brief: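 Readout is luciferase-coupled ATP content (CellTiter-Glo luminescence, 30 min room temperature) as a measure of metabolically competent cells. Parental HEK293 cells were plated 5 h or more before compound addition, then treated 18 h at 37 C.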

Glucocorticoid receptor (Homo sapiens), sequence (P04150 whole entry, looked up): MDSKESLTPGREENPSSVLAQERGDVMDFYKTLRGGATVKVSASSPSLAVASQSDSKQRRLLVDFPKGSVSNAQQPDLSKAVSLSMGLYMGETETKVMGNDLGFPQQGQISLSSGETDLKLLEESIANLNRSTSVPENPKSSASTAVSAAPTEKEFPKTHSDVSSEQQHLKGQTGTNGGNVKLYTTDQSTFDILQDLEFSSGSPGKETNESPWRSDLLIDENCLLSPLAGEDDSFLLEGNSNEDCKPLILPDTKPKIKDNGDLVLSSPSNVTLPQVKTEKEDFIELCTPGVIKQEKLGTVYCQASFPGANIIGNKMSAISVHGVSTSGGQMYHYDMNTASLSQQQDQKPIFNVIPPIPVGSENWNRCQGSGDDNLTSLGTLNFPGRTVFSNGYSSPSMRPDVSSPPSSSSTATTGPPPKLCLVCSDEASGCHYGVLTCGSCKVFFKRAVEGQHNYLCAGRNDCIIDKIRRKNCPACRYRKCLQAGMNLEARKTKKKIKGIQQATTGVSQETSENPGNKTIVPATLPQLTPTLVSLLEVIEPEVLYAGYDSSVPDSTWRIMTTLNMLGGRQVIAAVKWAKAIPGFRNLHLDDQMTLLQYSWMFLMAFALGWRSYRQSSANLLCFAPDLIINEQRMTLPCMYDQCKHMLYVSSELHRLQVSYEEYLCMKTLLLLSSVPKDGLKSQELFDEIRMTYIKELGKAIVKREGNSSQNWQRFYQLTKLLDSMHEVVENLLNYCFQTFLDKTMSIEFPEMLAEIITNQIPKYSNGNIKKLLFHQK
Luciferin 4-monooxygenase (Photinus pyralis), sequence (P08659 whole entry, looked up): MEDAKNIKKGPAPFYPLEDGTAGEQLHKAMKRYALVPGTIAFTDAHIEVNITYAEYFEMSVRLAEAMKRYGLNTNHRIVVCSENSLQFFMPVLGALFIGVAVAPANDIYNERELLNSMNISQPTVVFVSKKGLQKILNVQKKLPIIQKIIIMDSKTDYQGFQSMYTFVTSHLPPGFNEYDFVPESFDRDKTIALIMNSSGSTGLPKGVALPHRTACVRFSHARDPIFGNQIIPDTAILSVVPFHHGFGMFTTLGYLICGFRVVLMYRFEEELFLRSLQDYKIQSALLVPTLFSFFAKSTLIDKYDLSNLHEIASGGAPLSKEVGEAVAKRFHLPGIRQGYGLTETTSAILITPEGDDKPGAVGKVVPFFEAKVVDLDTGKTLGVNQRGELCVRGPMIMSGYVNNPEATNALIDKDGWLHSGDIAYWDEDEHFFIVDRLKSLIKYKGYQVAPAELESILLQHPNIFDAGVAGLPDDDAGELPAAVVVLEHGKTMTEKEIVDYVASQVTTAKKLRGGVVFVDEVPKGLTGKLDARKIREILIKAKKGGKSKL
Retinoic acid receptor RXR-alpha (Homo sapiens), sequence (P19793 whole entry, looked up): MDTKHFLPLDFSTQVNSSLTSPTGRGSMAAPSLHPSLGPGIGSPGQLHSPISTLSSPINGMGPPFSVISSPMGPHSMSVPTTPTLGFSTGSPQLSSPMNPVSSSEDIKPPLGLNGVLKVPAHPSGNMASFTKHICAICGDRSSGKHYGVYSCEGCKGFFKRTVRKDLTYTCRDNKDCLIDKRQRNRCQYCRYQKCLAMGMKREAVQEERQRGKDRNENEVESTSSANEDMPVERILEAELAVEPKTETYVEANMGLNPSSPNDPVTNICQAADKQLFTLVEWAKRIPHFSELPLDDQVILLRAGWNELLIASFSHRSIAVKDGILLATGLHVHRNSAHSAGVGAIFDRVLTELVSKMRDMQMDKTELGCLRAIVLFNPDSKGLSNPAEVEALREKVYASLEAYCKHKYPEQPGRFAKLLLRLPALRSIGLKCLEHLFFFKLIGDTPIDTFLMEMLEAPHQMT
Bile acid receptor (Homo sapiens), sequence (Q96RI1 whole entry, looked up): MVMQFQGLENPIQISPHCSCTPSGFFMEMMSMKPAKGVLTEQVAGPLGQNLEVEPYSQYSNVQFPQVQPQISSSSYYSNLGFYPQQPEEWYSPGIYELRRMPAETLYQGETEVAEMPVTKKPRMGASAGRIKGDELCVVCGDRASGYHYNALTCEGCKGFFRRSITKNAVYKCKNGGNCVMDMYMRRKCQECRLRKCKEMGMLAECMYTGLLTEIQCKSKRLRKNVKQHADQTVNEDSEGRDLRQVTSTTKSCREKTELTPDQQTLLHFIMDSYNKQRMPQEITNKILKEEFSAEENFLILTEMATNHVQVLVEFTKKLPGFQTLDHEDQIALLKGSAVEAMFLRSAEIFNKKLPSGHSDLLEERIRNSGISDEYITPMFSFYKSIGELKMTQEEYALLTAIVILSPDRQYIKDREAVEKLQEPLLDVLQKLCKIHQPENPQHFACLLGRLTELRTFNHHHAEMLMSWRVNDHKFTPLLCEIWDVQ

CC(=O)OC1CC2CCC1(C)C2(C)C (stereo not given)
inactive: Potency [1] | Potency [2] | Potency [3] | Potency [4] | Potency [5] | Potency [6] | Potency [7]

C=CC(=C)CCC=C(C)C
inactive: Potency [8] | Potency [9]

COc1cc(/C=C/c2ccccc2)oc(=O)c1
inactive: outcome [10] | Potency [11] | activation [12] 1.13%

C=CC(C)(CCC=C(C)C)OC(C)=O (stereo not given)
inactive: outcome [13] | outcome [14] | max response [15] -14.2%
